Source: PubChem BioAssay (National Center for Advancing Translational Sciences (NCATS))
SMN2 splice up: qHTS Assay for Enhancers of SMN2 Splice Variant Expression. Potency, µM (titrated, usually from 46.1 µM), actives largely listed as activators. HEK293 SMN2-luciferase splicing reporter, luminescence, 30-36 h. AID 1458, 2008. 210,000 compounds, 2.8% hits; note: nearly all actives have a fitted effect of over 55% in size
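HEK293 cells carry an SMN2 […]–luciferase reporter in which exon 7 inclusion puts luciferase in frame. Cells were plated 10-12 h before compound addition, then incubated 30-36 h at 37C. ONE-Glo luminescence was read; sodium butyrate at 4.5 mM final served as control.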
Rab9 prom act: qHTS Assay for Rab9 Promoter Activators; Potency, µM (series often up to 9.22 µM), hits mostly activators; AID 485297, 2010; Huh7 Rab9 promoter-luciferase reporter, luminescence, 24 h; 320,000 compounds, 2.8% hits; note: nearly all actives have a fitted effect of over 60% in size
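Quantitative HTS format; Huh7 Rab9-luciferase reporter cells (1500/well) receive compound 2 h post-plating, incubate 24 h at 37 °C, then get luciferase reagent for 10 min before luminescence reading.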
NPC1 prom act: qHTS Assay for NPC1 Promoter Activators. Huh7 NPC1 promoter luciferase reporter, 24 h. Potency, µM (titrated, usually from 9.22 µM), actives largely listed as activators. 320,000 compounds, 2.4% hits; note: nearly all actives have a fitted effect of over 60% in size
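Luminescence read-out of NPC1 promoter-driven luciferase in stably transfected Huh7 cells; compounds delivered in DMSO and left 24 h at 37C, 5% CO2, qHTS titration format.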
ELG1 genotox: qHTS screen for small molecules that induce genotoxicity in human embryonic kidney (HEK293T) cells expressing luciferase-tagged ELG1. HEK293T ELG1-luciferase reporter, luminescence, 16 h. Potency, µM (highest dose often 46 µM), hits mostly activators. 330,000 compounds, 1.3% hits. AID 504466, 2011; note: nearly all actives have a fitted effect of over 60% in size
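Quantitative HTS format in 1536-well plates. HEK293T ELG1-luciferase reporter cells receive test compound and are incubated 16 hr at 37 °C, 5% CO2; ONE-Glo added, 30 min room temperature, then luminescence read.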
FLuc modulator: qHTS profiling assay for firefly luciferase inhibitor/activator using purifed enzyme and Km concentrations of substrates (counterscreen for miR-21 project); Luciferin 4-monooxygenase (Photinus pyralis), P08659; purified FLuc, Km substrates, luminescence inhibition; Potency, µM (doses to about 57.5 µM), usual class: inhibitors; 360,000 compounds, 6.9% hits; note: nearly all actives have a fitted effect of over 55% in size
Target sequence (P08659 whole entry, looked up): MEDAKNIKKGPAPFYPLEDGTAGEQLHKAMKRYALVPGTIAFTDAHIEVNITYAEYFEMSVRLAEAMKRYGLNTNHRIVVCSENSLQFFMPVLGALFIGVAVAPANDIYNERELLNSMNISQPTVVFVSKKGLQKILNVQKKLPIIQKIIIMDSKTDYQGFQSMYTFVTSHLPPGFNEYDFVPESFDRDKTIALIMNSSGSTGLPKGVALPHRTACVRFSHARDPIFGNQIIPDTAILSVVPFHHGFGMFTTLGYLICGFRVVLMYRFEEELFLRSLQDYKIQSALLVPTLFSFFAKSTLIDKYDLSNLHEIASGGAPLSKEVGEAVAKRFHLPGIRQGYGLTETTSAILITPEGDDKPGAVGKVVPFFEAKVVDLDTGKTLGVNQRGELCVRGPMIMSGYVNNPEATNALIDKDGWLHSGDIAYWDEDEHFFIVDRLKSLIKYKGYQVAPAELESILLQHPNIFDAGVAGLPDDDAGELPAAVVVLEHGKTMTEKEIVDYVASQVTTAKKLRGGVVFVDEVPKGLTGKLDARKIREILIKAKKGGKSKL
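Purified P. pyralis luciferase (10nM final) with 10uM D-luciferin and 10uM ATP (Km levels) in 50mM Tris acetate pH 7.5, 10mM Mg acetate, 0.01% Tween-20, 0.05% BSA; qHTS 6-point titration, ~60 µM downward; luminescence read.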
Hits are given with their value; - = inactive; ? = inconclusive; . = no result given; [ ] = another dose, or the depositor's remark. Shown are actives, neighbours in structure and some others; about 7.4% of the full set was active somewhere. Calls come from the whole dose curve; as a rule, active = well fitted curve in the direction sought with a large enough effect; inconclusive = small, poorly fitted or top-dose-only effect, or another doubt; inactive = no such curve, though single readings can be large; an effect the other way counts as inactive or inconclusive.

SMILES	SMN2 splice up	Rab9 prom act	NPC1 prom act	ELG1 genotox	FLuc modulator
Cc1cccc(C)c1N1CCN(C(=O)Nc2ccc3c(c2)OCCO3)CC1	-	?	?	-	9.5µM
Oc1ccccc1C1=NN(c2ccccc2)C(c2ccc(F)cc2)C1 (stereo not drawn)	.	-	-	-	-
Cc1ccc(S(=O)(=O)Nc2ncnc3sc(C)c(C)c23)cc1	.	-	-	-	-
CC(=O)Nc1nc2cc3c(cc2s1)OCO3	?	3.98µM	?	?	19µM
CCN(C(=O)CSc1n[nH]c(N)n1)c1cccc2ccccc12	.	.	.	-	.
C/C(=N/NC(=O)c1ccccn1)c1ccncc1	.	?	3.5µM	?	17µM
CCOC(=O)Cc1csc(NC(=O)COc2ccc3ccccc3c2)n1	-	-	-	-	13µM
O=C(Nc1cccc2ncccc12)c1ccc(-c2ccc(Br)cc2)o1	-	-	-	-	11µM
Cc1ccc(C(=O)NCCOc2cccc(C)c2)cc1	-	-	-	?	24µM
CC(C)(C)CC(=O)O/N=C(\N)c1ccccn1	7.08µM	0.631µM	0.562µM	2.59µM	4.78µM
CNc1ccc(C(=O)N2CCN(S(=O)(=O)c3ccc4c(c3)OCCCO4)CC2)cc1[N+](=O)[O-]	.	-	-	-	-
CCOC(=O)Cc1csc(NC(=O)COc2ccccc2OCC)n1	-	-	-	-	-
O=C(NCCc1ccc(Cl)cc1)c1ccc(Br)s1	.	4.5µM	4µM	?	?
CCOc1ncccc1C(=O)Nc1ccc2c(C)cc(=O)oc2c1	-	?	3.5µM	-	-
O=C(Nc1ccc2c(c1)OCCO2)C1CCN(c2ncccn2)CC1	-	-	-	?	15.1µM
CCc1ccccc1NC(=O)c1nnn(-c2ccc(F)cc2)c1C	-	.	.	.	12µM
CCSc1nnc(NC(=O)c2ccc3c(c2)OCO3)s1	10µM	1.6µM	2.5µM	2.1µM	6.7µM
CC(=O)N1N=C(c2cccc(NS(C)(=O)=O)c2)CC1c1ccc2c(c1)OCO2 (stereo not drawn)	.	-	-	-	?
Cc1ccc(-c2nn[nH]n2)cc1	-	-	-	-	?
CN(C)S(=O)(=O)c1cccc(NC(=O)COC(=O)CCc2nc3ccccc3s2)c1	-	-	-	-	?
CC(=O)c1cccc(NC(=O)c2ccc(-c3ccccc3[N+](=O)[O-])o2)c1	10µM	3.16µM	?	?	3.38µM
Cc1c(C(=O)NC2CCN(Cc3ccccc3)C2)oc2c(Cl)cccc12 (stereo not drawn)	.	-	-	-	-
O=C(OCC(=O)N(C1CCCCC1)C1CCCCC1)c1ccccc1O	.	-[1.84 µM]	-	-	-
CS(=O)(=O)c1ccc(NC(=O)c2ccc3c(c2)S(=O)(=O)N=C2CCCCCN23)cc1	.	-	-	-	?
CS/C(N)=N/N=C/c1ccc2c(c1)OCO2	.	2.8µM	?	?	8.5µM
SMILES	SMN2 splice up	Rab9 prom act	NPC1 prom act	ELG1 genotox	FLuc modulator
COc1cc(OC)cc(C(=O)NNC(=S)NCc2ccco2)c1	-	-	-	-	-
Cc1cccn2c(=O)c(C(=O)NCCc3ccccc3)cnc12	.	.	.	.	4.8µM
COc1ccc(/C=N/NC(=O)CNC(=O)c2cccs2)cc1	-	-	-	-	15µM
Cc1ccc2nc(-c3ccc(Cl)c(NC(=O)c4ccc(Br)o4)c3)oc2c1	-	.	.	.	?
C/C(=N\NC(=O)c1cc2ccccc2cc1O)c1ccc2c(c1)OCO2	-	-	-	-	9.5µM
COc1ccccc1C(=O)NCC(c1cccnc1)N1CCc2ccccc2C1 (stereo not drawn)	.	.	.	.	2.7µM
O=C(N[C@@H](Cc1ccccc1)C(=O)OCC(=O)N1CCOCC1)c1cccs1	-	-	-	-	-
Brc1ccc(/C=N/Nc2ccccc2)cc1	-	?	-	?	16.9µM
COc1cc(C(C)=O)ccc1OCC(=O)OCCCOC(=O)COc1ccc(C(C)=O)cc1OC	.	-	-	-	-
O=C(N/N=C/c1ccc(OC2CSC2)cc1)c1ccccc1	-	2.2µM	3.2µM	?	2.4µM
O=C(N/N=C/c1ccc([N+](=O)[O-])o1)c1sc2ccccc2c1Cl	.	-	-	-	-
